In all, about 52,000 compounds went through this assay and fewer than 10 were called active.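 How the source made its calls: active means IC50 under 40 µM in the dose-response test; inactive means IC50 of 40 µM or more, or never dose-tested.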 The list is a sample of the results.
Molecular target: Tyrosine-protein phosphatase non-receptor type 22 (Homo sapiens) (UniProt Q9Y2R2)
Test: inhibition of human PTPN22 tyrosine phosphatase – biochemical, DiFMUP fluorescence, recombinant catalytic domain, 10 µM, primary screen (AID 606)
Conditions: recombinant LYP catalytic domain, at 10 µM, hits give high values

Sequence of Tyrosine-protein phosphatase non-receptor type 22 (Homo sapiens) (Q9Y2R2 whole entry, looked up, the tested form may be a part): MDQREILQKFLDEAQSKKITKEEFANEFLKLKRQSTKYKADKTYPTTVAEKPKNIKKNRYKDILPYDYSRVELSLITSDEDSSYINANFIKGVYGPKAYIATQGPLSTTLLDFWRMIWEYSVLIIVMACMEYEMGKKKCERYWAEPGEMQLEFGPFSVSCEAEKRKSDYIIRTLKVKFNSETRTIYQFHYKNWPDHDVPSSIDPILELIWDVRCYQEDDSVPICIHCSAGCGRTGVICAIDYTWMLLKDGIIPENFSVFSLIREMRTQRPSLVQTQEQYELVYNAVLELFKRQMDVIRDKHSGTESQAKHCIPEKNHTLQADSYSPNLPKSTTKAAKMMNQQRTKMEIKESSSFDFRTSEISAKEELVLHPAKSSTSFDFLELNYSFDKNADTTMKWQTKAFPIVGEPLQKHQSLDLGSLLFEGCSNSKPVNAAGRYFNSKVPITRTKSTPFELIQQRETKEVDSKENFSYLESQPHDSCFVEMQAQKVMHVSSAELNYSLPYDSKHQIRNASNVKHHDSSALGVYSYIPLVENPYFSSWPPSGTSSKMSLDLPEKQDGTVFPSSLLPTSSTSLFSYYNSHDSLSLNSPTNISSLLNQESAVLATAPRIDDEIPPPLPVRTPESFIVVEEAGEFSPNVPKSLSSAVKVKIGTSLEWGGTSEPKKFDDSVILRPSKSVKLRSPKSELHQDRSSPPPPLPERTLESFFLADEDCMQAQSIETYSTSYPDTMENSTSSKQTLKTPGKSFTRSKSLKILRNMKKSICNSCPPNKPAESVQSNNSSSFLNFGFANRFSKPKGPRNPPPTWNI

inhibition, inactive:
COCC(C)n1c(C)cc(C(=O)COC(=O)c2ccc3ncsc3c2)c1C (centres undefined) -12.6%, CCCn1cnc2cc(NCc3ccccn3)ccc21 6.61%, NC(=O)c1ccccc1NC(=O)CCCN1C(=O)CCC1=O 14.4%, CCN(CC)c1ccc(C(=O)OCC(=O)N2CCN(c3ccccc3)CC2)cc1 0.55%, COc1ccc(N(CC(=O)Nc2ccc(OC)c(Cl)c2)S(=O)(=O)c2c(C)noc2C)cc1 6.18%, CCOC(=O)C1CCN(C(=O)COc2ccc(N(C)S(=O)(=O)c3cccs3)cc2)CC1 4.68%, CC1(C)Cc2c(C#N)c(NCCCO)nc(-c3ccccc3)c2CO1 -2.42%, CSc1nc(-c2ccco2)nn1S(=O)(=O)c1ccccc1 -1.38%, CCN(CC)Cc1cc2ccccc2c2c1COC2 0.09%, c1ccc(CCNc2ncnc3c2nnn3Cc2ccccc2)cc1 -4.3%, COc1cccc(OC)c1OCC(O)CN1CCN(c2ccccc2)CC1 (centres undefined) 2.34%, CC#CCCCC(=O)Nc1cc(OC)nc(OC)n1 3%, CN1C(=O)C(C(=O)NC(C)(C)C)C2c3ccccc3OC13CCCCC23 (centres undefined) -15%, CC(C)N(Cc1nc(-c2ccccc2)no1)S(=O)(=O)c1ccccc1 1.55%, COc1cccc(NC(=O)c2ccc(CN3CCOCC3)cc2)c1 8.87%, Cc1nc2nc(-c3cccnc3)nn2c(C)c1Cl 14.4%, CCc1cc(C(=O)Nc2ccccc2)cs1 0.95%, CC(C)n1c(C(O)c2ccc3c(c2)OCO3)nc2ccccc21 (centres undefined) 5.85%, COc1cccc2cc(-c3cn4cccc(C)c4n3)c(=O)oc12 -3.29%, CCCn1c(CN2CCCCC2CC)nc2c1c(=O)n(C)c(=O)n2C (centres undefined) -4.26%, CC(=O)NC(CCS(C)(=O)=O)C(=O)Nc1ccccc1Cl (centres undefined) 1.63%, CS(=O)(=O)N(CC(=O)Nc1ccc2c(c1)OCCO2)c1ccc2c(c1)OCO2 23.4%, COc1ccc(N2CCN(C(=O)C(Cc3ccccc3)n3cccc3)CC2)cc1 (centres undefined) -12.6%, CCN(CC)C(c1ccc(F)cc1)c1nnnn1C1CCCCC1 (centres undefined) 3.34%, NC(=O)NC(=O)COC(=O)CCCc1c[nH]c2ccccc12 1.43%, Cc1noc(NS(=O)(=O)c2ccc(NC(=O)CSc3ncccn3)cc2)c1C 11.6%, COc1ccc(C(CNC(=O)c2cc(C)oc2C)N2CCOCC2)cc1 (centres undefined) 10.4%, CC(C)(C)NC(=O)CN(C(=O)c1ccc(CN2CCOCC2)o1)c1ccc2c(c1)OCCO2 -2.48%, N#CCCN(C(=O)c1ccco1)c1ccccc1 9.22%, Cc1ccc(NC(=O)c2ccc(S(=O)(=O)NCC3CCCO3)cc2)cc1 (centres undefined) 15.7%, O=C(CN1CCN(S(=O)(=O)c2ccc(Br)cc2)CC1)Nc1ccc2c(c1)OCO2 14.6%, O=C(NCC1CCCO1)[C@@H]1CSC2c3ccccc3C(=O)N21 (some centres undefined) -1.83%, O=C(CSc1nnc(-c2ccccn2)n1Cc1ccco1)c1ccc(-c2ccccc2)cc1 -10.3%, O=C(CCc1ccccc1)Nc1nnc(-c2cccs2)o1 -13%, COc1ccc(C(=O)N2CC(=O)N(CCc3ccccc3)C(=O)C2)cc1OC 9.04%, O=C(C1CCN(S(=O)(=O)N2CCOCC2)CC1)N1CCOCC1 2.43%, CC1CN(Cc2nc3c(c(=O)n(C)c(=O)n3C)n2CC(=O)c2ccccc2)CC(C)O1 (centres undefined) -0.17%, COc1ccc(-n2c(=O)[nH]cc(C(=O)N3CCCc4ccccc43)c2=O)cc1 2.14%, O=C(NCc1ccco1)C1CCN(S(=O)(=O)c2cccc3cccnc23)CC1 4.72%, CCCCn1c2c(c(=O)n(C)c1=O)C(c1ccc(OC)cc1)N1CCCCCC1=N2 (centres undefined) -3.4%, Cc1ccc(S(=O)(=O)NCCC(=O)NCc2ccccc2)cc1 7.96%, CC1CCc2sc3nc(NCc4ccco4)n4ncnc4c3c2C1 (centres undefined) 2.11%, C=CCn1c(NCCO)nc2sc3c(c2c1=O)CCC3 11.6%, OCCn1nc2c3ccccc3nc-2n(-c2ccccc2)c1=S 3.81%, O=C(Nc1c(C(=O)N2CCOCC2)cnn1-c1ccccc1)c1ccccc1 1.38%, COc1ccc2c(c1)C1(Nc3ccccc3-c3nc4ccccc4n31)C(=O)N2C (centres undefined) 7.56%, C1CCc2c(nnc3c2-c2nonc2CC3)C1 11.1%, CSc1nc2c(c(=O)n1Cc1ccccc1)SC(C)C2 (centres undefined) 0.73%, Cn1c(SCC(=O)N2CCCCC2)nnc1-c1ccc(S(=O)(=O)N2CCOCC2)cc1 13.4%, CC(C)(C)NC(=O)C(OC(=O)Cn1nnc(-c2ccc(F)cc2)n1)c1ccncc1 (centres undefined) 1.61%, O=C(c1cc2ccccn2n1)N1CCN(c2ccccn2)CC1 7.66%, CN1C(=O)C(O)(CC(=O)c2ccccn2)c2cc(Br)ccc21 (centres undefined) 4.59%, COc1cc2ccccc2cc1C(=O)Nc1ccccc1N1CCN(S(C)(=O)=O)CC1 6.41%, CC(=O)c1c(N2CCN(c3ccccc3)CC2)nc(=S)n(-c2ccccc2)c1C 3.4%, Cn1c(CCNC(=O)c2cccs2)nnc1SCC(=O)N1CCN(c2ccccc2)CC1 6.14%, CCN1C(=O)C(O)(CC(=O)c2cc(C)ccc2C)c2ccccc21 (centres undefined) 11.7%, CCOC(=O)c1cc2n(n1)C(C(F)(F)C(F)(F)F)CC(C)N2 (centres undefined) 15.7%, O=C(C1CCN(c2nnc(-n3cccc3)s2)CC1)N1CCN(c2cccc(C(F)(F)F)c2)CC1 -2.18%, NC(=O)CN(c1ccc(Cl)cc1)S(=O)(=O)c1ccccc1 -12.5%, COc1ccc(N(CC(=O)N2CCc3ccccc3C2)S(=O)(=O)c2c(C)nn(C)c2C)cc1 -0.55%, O=C(NCc1ccccc1)c1ccc(COCC(F)(F)F)o1 11.7%, CCN1C(=Nc2ccc(Cl)cc2)SC/C1=C\C(=O)OC 6.44%, COc1ccc(C2CC(c3cccc(C)c3)n3ncnc3N2)cc1 (centres undefined) 16.6%, CC1CCC(NC(=O)CN2C(=O)C3CCCN3c3ncc(Cl)cc32)CC1 (centres undefined) -36.6%, Cc1cc(N2CCN(C(c3ccccc3)c3ccc(Cl)cc3)CC2)n2ncnc2n1 (centres undefined) 3.46%, O=C(Nc1ccccn1)C1CCN(S(=O)(=O)c2cccs2)CC1 4.65%, COc1ccc(CCNC(=O)CC2Oc3ccc(Cl)cc3NC2=O)cc1OC (centres undefined) -7.5%, CC(=O)Nc1ccc(C(=O)OCCC(C)C)cc1 -3.58%, Cc1nc2ccc(S(=O)(=O)NCC(=O)N(C)Cc3ccco3)cc2s1 4.87%, CNC(=O)c1ccccc1NC(=O)c1cccc(S(=O)(=O)N2CCC(C)CC2)c1 -7.79%, CCc1ccc2c(COn3nnc4ccc(S(=O)(=O)N(C)C)cc43)cc(=O)oc2c1 -1.03%, CCCSCCCNC(=O)CC1Oc2ccccc2NC1=O (centres undefined) 2.3%, Cc1cccc(Nc2ncnc3nc[nH]c23)c1 -1.47%, CCOCCCNCc1ccc(OC)c(OC)c1 6.63%, CCOC(=O)C1CCN(C(=O)CN(c2cccc(OC)c2)S(=O)(=O)c2ccccc2)CC1 -2.95%, COc1ccccc1OCCC(=O)OCCN1C(=O)c2ccccc2C1=O -6.96%, O=C(Cn1cnc2ccccc2c1=O)N1CCN(Cc2ccccc2)CC1 15.4%, CC(C)(C)c1ccc(S(=O)(=O)N2CCCCC2C(=O)NCc2ccccn2)cc1 (centres undefined) 11%, CCOc1ccc(NC(=O)CSc2nnc(-c3ccccn3)n2N)cc1 6.01%, Cc1c(NC(=O)C2CCCN(S(=O)(=O)c3cnc[nH]3)C2)c(=O)n(-c2ccccc2)n1C (centres undefined) 8.93%, COc1ccc2c(C)cc(SCC(=O)N3CCOCC3)nc2c1 8.83%, Cc1cc(=O)[nH]c(SCC(=O)c2ccc(C(C)C)cc2)n1 10.2%, COC(=O)C1=C(C)n2nnnc2NC1c1cc2ccccc2o1 (centres undefined) 12.9%, COc1cccc(NC(=O)CN(c2cccc(F)c2)S(C)(=O)=O)c1 -7.34%, Cc1cc(C)c(S(=O)(=O)N(C)Cc2cnn(C)c2)c(C)c1 7.74%, Cc1ccc(-c2cc(C(=O)NCc3ccccn3)no2)cc1 6.16%, CC1(C)Cc2ccccc2-c2nnc(-c3ccc(O)cc3)n21 5.6%, COc1ccc(C(=O)N2CCN(c3ccc(C)cc3)CC2)cc1OC -3.18%, CCNC(=O)CC1C(=O)N(c2ccccc2)C(=O)N1CCC(C)C (centres undefined) 5.24%, COc1ccccc1-n1c(CNC(=O)c2ccco2)nnc1SCC(=O)Nc1nccs1 3.45%, CCOC(=O)Cn1c(=N)n(Cc2ccccc2)c2ccccc21 -0.97%, Cn1c(CN2CCOCC2)nc2cc(NC(=O)c3ccccc3Cl)ccc21 10.7%, Cc1cc(C)n2nc(C(=O)Nc3ccccc3N3CCOCC3)nc2n1 15.1%, CCCn1c(N)c(C(=O)CN2CCN(S(=O)(=O)c3cccs3)CC2)c(=O)[nH]c1=O -0.47%, CCCN(c1ccc(OCC)cc1)c1ncnc2nc[nH]c12 16.1%, CC1(C)Cc2c(sc(NC(=O)c3ccco3)c2C#N)CO1 4.29%, CC(=O)c1ccc(OCCCC(=O)n2nnc3ccccc32)cc1 14.1%, Cc1cc(C(F)(F)F)nc(SCC(=O)Nc2ccccc2)n1 0.2%, C=CCSc1nc(C)c(CC(=O)OCCCC)c(=O)[nH]1 2.59%, CCOC(=O)c1oc2c(CN3CCCCC3C)c(O)ccc2c(=O)c1-c1ccc(OC)c(OC)c1 (centres undefined) 15.8%, CC(=O)NC(c1ccccc1)c1nc2ccccc2[nH]1 (centres undefined) -1.04%, CCCn1c(NCc2ccco2)nc2ccccc21 11.7%, COc1ccc(CCNc2cc(=O)[nH]c(N)n2)cc1 16.4%, COC(=O)c1ccc(CSc2nc3scc(-c4cccs4)c3c(=O)[nH]2)o1 3.74%, COc1ccc(NC2CCN(C3CC(=O)N(c4ccc(F)c(Cl)c4)C3=O)CC2)cc1 (centres undefined) 4.79%, COc1ccc(CC(=O)N2CCN=C2SC)cc1 7.94%, O=S(=O)(Nc1ccc2c(c1)oc1ccccc12)N1CCCC1 -2.32%, Cc1ccc(S(=O)(=O)/N=C(/Nc2nc(C)cc(C)n2)N2CCOCC2)cc1 2.14%, Cc1nnc(NCc2ccco2)c2ccccc12 5.7%

Reference: PubChem BioAssay AID606 (Columbia University Molecular Screening Center, 2007)
